Results from PubChem BioAssay.
This is one part of the list. Calls of active or inactive are those of the source.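 How the source made its calls, unless noted: active means inhibition above a cutoff equal to the mean inhibition of all tested compounds plus 3 SD (cut at about 30% in these data); inactive means the rest.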

Molecular target: Bcl-2-like protein 1 (Homo sapiens) (UniProt Q07817)
Sequence (Q07817 whole entry, looked up): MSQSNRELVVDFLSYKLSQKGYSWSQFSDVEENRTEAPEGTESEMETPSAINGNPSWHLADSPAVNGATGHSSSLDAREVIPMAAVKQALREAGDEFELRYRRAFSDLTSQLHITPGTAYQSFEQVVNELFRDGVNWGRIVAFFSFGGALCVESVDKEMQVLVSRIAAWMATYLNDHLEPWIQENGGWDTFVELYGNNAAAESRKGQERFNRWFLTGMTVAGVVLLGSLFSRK
Assay: Bcl-xL inhibitors blocking Bim BH3 binding, confirmation, counter-screen for MCL1 inhibitor project, biochemical, fluorescence polarization (AID 2166)
Settings: GST-Bcl-xL / FITC-Bim BH3 peptide FP binding; at 10.9 µM; hits give high values
With `COCCOC(=O)c1sc(=S)n(CCOC)c1N` the inhibition was 85.4% (active).
With `COCCNC(=O)Nc1ccc2nc(-c3ccco3)c(-c3ccco3)nc2c1` the inhibition was 104% (active).
In the case of `CC(C)(C)OC(=O)NCCCC1=CC2=CC(=O)C(C)(OC(=O)c3ccco3)C(=O)C2=CO1` (stereo not given), the inhibition is reported as 26.3% (inactive).
For `COc1ccc(-c2nc(CS(=O)CC(=O)NCc3ccccn3)c(C)o2)cc1` (stereo not given), the inhibition was 96.8% (active).
For `COc1ccc(-c2onc3ccc(C(C)=O)cc23)cc1`, the inhibition was 172% (active).
For `COc1ccc(Cl)cc1NC(=O)CCS(=O)(=O)c1ccc(Br)cc1`, the inhibition was 6.91% (inactive).
For `c1ccc(CSc2nnc(-c3ccco3)c(-c3ccco3)n2)cc1`, the inhibition was 13.9% (inactive).
With `CC/C(C)=N/Nc1nc2sc3c(c2c(=O)[nH]1)CC(C)(C)OC3` the inhibition was 34.7% (active).
In the case of `O=[N+]([O-])c1cc(Cl)cc(/C=N/NC(=S)Nc2cc(S(=O)(=O)N3CCOCC3)ccc2Cl)c1O`, the inhibition is reported as 24.4% (inactive).
With `Cc1ccc(/C=C(\C#N)C(=O)Nc2cccc3ncccc23)o1` the inhibition was 23.1% (inactive).
For `CCCn1c(O)c(CN2CCCC(C)C2)c(C)c(C#N)c1=O` (stereo not given), the inhibition was 36.2% (active).

Molecular target: Induced myeloid leukemia cell differentiation protein Mcl-1 (Homo sapiens) (UniProt Q07820)
Sequence (Q07820 whole entry, looked up): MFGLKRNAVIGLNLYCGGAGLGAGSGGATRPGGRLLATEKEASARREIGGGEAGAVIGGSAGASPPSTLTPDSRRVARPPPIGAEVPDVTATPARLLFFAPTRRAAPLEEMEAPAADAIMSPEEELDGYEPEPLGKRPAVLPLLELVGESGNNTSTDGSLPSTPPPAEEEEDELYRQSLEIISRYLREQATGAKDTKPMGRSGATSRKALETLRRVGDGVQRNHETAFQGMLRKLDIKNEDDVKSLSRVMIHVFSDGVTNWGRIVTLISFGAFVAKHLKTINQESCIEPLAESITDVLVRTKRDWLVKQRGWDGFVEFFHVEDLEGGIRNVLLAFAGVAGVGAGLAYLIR
Assay: inhibitors of MCL1 binding to BIM-BH3, confirmation, biochemical, fluorescence polarization, triplicate (AID 2168;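 active means inhibition above the average of all tested compounds plus 3 SD, cut at about 40% in these data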;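 further: 0% = DMSO wells and 100% = unlabeled Bim-BH3 control peptide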)
Settings: GST-MCL1 / FITC-Bim-BH3 fluorescence polarization; at 10.9 µM; hits give high values
With `COCCOC(=O)c1sc(=S)n(CCOC)c1N` the inhibition was 131% (active).
With `COCCNC(=O)Nc1ccc2nc(-c3ccco3)c(-c3ccco3)nc2c1` the inhibition was 136% (active).
With `CC(C)(C)OC(=O)NCCCC1=CC2=CC(=O)C(C)(OC(=O)c3ccco3)C(=O)C2=CO1` (stereo not given) the inhibition was 36.3% (inactive).
For `COc1ccc(-c2nc(CS(=O)CC(=O)NCc3ccccn3)c(C)o2)cc1` (stereo not given), the inhibition was 125% (active).
With `COc1ccc(Cl)cc1NC(=O)CCS(=O)(=O)c1ccc(Br)cc1` the inhibition was 46.5% (active).
With `c1ccc(CSc2nnc(-c3ccco3)c(-c3ccco3)n2)cc1` the inhibition was 59.9% (active).
In the case of `CC/C(C)=N/Nc1nc2sc3c(c2c(=O)[nH]1)CC(C)(C)OC3`, the inhibition is reported as 53.8% (active).
In the case of `O=[N+]([O-])c1cc(Cl)cc(/C=N/NC(=S)Nc2cc(S(=O)(=O)N3CCOCC3)ccc2Cl)c1O`, the inhibition is reported as 42.4% (active).
For `Cc1ccc(/C=C(\C#N)C(=O)Nc2cccc3ncccc23)o1`, the inhibition was 43.1% (active).
In the case of `CCCn1c(O)c(CN2CCCC(C)C2)c(C)c(C#N)c1=O` (stereo not given), the inhibition is reported as 39.3% (inactive).

Molecular target: Protein phosphatase methylesterase 1 (Homo sapiens) (UniProt Q9Y570)
Sequence (Q9Y570 whole entry, looked up): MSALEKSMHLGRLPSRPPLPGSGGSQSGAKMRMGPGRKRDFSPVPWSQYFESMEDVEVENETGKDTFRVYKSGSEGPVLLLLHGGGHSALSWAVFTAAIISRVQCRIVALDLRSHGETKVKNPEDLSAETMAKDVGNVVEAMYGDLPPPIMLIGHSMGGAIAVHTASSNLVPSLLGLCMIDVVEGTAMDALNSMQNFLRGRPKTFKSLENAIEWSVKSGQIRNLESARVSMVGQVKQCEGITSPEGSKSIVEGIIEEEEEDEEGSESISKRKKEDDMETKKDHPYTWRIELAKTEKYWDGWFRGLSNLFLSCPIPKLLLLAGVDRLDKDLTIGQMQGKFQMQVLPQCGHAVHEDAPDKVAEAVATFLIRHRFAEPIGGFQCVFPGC
Assay: PME-1 inhibitor activity retest, confirmation, biochemical, fluorescence polarization, FP-Rh probe, triplicate (AID 2171;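 active means inhibition above the hit cutoff set in the earlier primary screen, cut at about 27% in these data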;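 further: 0% = enzyme with DMSO and 100% = wells lacking PME-1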)
Settings: recombinant PME-1, FP-Rh probe fluorescence polarization; at 5.9 µM; hits give high values
For `Oc1ccc(C2Nc3cccc4cccc(c34)N2)cc1`, the inhibition was 12.9% (inactive).
With `Cc1ccc(NS(=O)(=O)c2ccc(N/N=C/c3ccccc3OCC(=O)O)c([N+](=O)[O-])c2)c(C)c1` the inhibition was 74.8% (active).
With `COCCOC(=O)c1sc(=S)n(CCOC)c1N` the inhibition was 21.3% (inactive).
In the case of `O=C(NNc1c2ccccc2nc2ccccc12)c1cc2ccccc2cc1O`, the inhibition is reported as -6.46% (inactive).
In the case of `COc1ccc(NS(=O)(=O)c2cc(NC(=O)CC(=O)c3ccc([N+](=O)[O-])cc3)ccc2C)cc1`, the inhibition is reported as -1.55% (inactive).
In the case of `Cc1cccc(-c2nc(Nc3ccc(O)cc3)c3ccccc3n2)c1`, the inhibition is reported as -0.9% (inactive).

Molecular target: Glutathione S-transferase omega-1 (Homo sapiens) (UniProt P78417)
Sequence (P78417 whole entry, looked up): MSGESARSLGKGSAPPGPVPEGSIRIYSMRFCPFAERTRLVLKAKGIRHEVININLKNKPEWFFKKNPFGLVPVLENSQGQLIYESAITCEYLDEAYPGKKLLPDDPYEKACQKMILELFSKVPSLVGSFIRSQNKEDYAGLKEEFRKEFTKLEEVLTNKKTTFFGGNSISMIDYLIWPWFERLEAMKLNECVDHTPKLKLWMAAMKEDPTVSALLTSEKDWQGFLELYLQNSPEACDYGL
Assay: GSTO1 inhibitor hit confirmation, counter-screen for RBBP9 inhibitor project, biochemical, fluorescence polarization, triplicate (AID 2176;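 active means inhibition above the primary screen's cutoff, its mean inhibition plus 3 SD, cut at about 35% in these data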;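 further: loss of polarization as inhibitors block binding of rhodamine sulfonate ester activity probe; 0% = GSTO1 with DMSO and 100% = wells lacking GSTO1 enzyme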)
Settings: recombinant GSTO1, probe fluorescence polarization; at 5.96 µM; hits give high values
With `COc1ccc(OC)c(Nc2nc(-c3ccc(O)c(O)c3)cs2)c1` the inhibition was 2.96% (inactive).
For `COCCNC(=O)Nc1ccc2nc(-c3ccco3)c(-c3ccco3)nc2c1`, the inhibition was 64.7% (active).
For `CC[N+](C)(CC)CCC[n+]1c(-c2ccccc2)c2cc(N)ccc2c2ccc(N)cc21`, the inhibition was 85.8% (active).
In the case of `c1ccc(CSc2nnc(-c3ccco3)c(-c3ccco3)n2)cc1`, the inhibition is reported as 33.6% (inactive).
With `Clc1ccccc1CSc1nnc(-c2ccco2)c(-c2ccco2)n1` the inhibition was 23.6% (inactive).

Molecular target: Platelet-activating factor acetylhydrolase (Homo sapiens) (UniProt Q13093)
Sequence (Q13093 whole entry, looked up): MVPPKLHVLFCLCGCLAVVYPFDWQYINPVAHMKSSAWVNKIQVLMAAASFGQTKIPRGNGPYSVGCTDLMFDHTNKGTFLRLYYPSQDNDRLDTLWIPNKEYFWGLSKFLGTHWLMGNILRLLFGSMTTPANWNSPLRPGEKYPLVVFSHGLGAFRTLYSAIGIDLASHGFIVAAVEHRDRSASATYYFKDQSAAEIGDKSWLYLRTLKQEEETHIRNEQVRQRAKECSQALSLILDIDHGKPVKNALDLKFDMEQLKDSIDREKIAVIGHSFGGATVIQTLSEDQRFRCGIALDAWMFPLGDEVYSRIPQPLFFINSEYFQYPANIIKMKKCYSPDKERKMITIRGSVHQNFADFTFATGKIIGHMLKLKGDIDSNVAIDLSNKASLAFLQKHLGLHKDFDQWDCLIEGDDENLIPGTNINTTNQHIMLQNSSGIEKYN
Assay: pPAFAH (PLA2G7) enzyme inhibitors, confirmation, biochemical, fluorescence polarization, human (AID 463230;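 active means mean inhibition of the triplicate above the hit cutoff set for the earlier primary screen, cut at about 25% in these data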;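 further: 0% = enzyme with DMSO and 100% = wells lacking pPAFAH enzyme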)
Settings: recombinant pPAFAH, FP-Rh probe fluorescence polarization; at 3.39 µM; hits give high values
For `Cc1ccc(NS(=O)(=O)c2ccc(N/N=C/c3ccccc3OCC(=O)O)c([N+](=O)[O-])c2)c(C)c1`, the inhibition was 84.3% (active).
For `COc1ccc(OC)c(Nc2nc(-c3ccc(O)c(O)c3)cs2)c1`, the inhibition was 50.8% (active).
In the case of `COCCNC(=O)Nc1ccc2nc(-c3ccco3)c(-c3ccco3)nc2c1`, the inhibition is reported as 33.1% (active).
With `c1ccc(CSc2nnc(-c3ccco3)c(-c3ccco3)n2)cc1` the inhibition was 33.6% (active).

Molecular target: Serine protease HTRA1 (Homo sapiens) (UniProt Q92743)
Assay: HTRA1 protease inhibitors, retest, confirmation, biochemical, fluorescence polarization (AID 540248;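 active means mean inhibition over three repeats above a set limit taken from the earlier primary screen, cut at about 37% in these data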;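 further: 0% = HTRA1 with DMSO and 100% = wells lacking HTRA1; inhibitors block probe binding so polarization drops and inhibition rises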)
Settings: recombinant HTRA1, FP-rhodamine activity-based probe, at 5.96 µM, hits give high values
With `O=C(N/N=C/c1sc(N2CCCCC2)nc1-c1cccs1)c1cccnc1` the inhibition was 58.4% (active).
With `Cc1ccc(NS(=O)(=O)c2ccc(N/N=C/c3ccccc3OCC(=O)O)c([N+](=O)[O-])c2)c(C)c1` the inhibition was 50.2% (active).
With `COc1ccc(NS(=O)(=O)c2cc(NC(=O)CC(=O)c3ccc([N+](=O)[O-])cc3)ccc2C)cc1` the inhibition was 28.7% (inactive).
For `Clc1ccccc1CSc1nnc(-c2ccco2)c(-c2ccco2)n1`, the inhibition was 2.03% (inactive).
With `O=[N+]([O-])c1cc(Cl)cc(/C=N/NC(=S)Nc2cc(S(=O)(=O)N3CCOCC3)ccc2Cl)c1O` the inhibition was 125% (active).

Test system: not listed separately
Assay: compounds interfering with TAMRA-BSA probe, counter-screen for TCR-CD3 interaction inhibitor project, biochemical, fluorescence, TAMRA-labeled BSA (AID 652035; in the data active means inhibition above about 23%;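 further: 0% = buffer low control and 100% = reference high control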)
Settings: TAMRA-labeled BSA probe fluorescence counterscreen; at 9.4 µM; hits give high values
In the case of `COCCOC(=O)c1sc(=S)n(CCOC)c1N`, the inhibition is reported as 42.3% (active).
For `COCCNC(=O)Nc1ccc2nc(-c3ccco3)c(-c3ccco3)nc2c1`, the inhibition was -14.8% (inactive).
With `O=[N+]([O-])c1cc(Cl)cc(/C=N/NC(=S)Nc2cc(S(=O)(=O)N3CCOCC3)ccc2Cl)c1O` the inhibition was -14.9% (inactive).
With `CN(NC(=O)c1ccccc1F)c1nc(C(F)(F)F)nc2ccccc12` the inhibition was 4.94% (inactive).
